Measurements reported in article PMC12820563, “FoxP3 forms a head-to-head dimer in vivo and stabilizes its multimerization on adjacent microsatellites”.
Whole data set: some 16,000 sequences, median “rpm ratio (pull-down/input)” near 0.5, cut for the highest 2% near 5.5. Only a selection was taken, and the highest values are over-represented in it overall.

target: T1, MBP-FoxP3dN (Mus musculus, UniProt Q99JB6 188-423); experiment: PD-seq (MBP pull-down with sequencing); 20 mM Tris-HCl pH 7.5, 100 mM NaCl, 1.5 mM MgCl2, 0.4 uM protein, 0.1 uM dsDNA library, 30 min, room temperature, amylose pull-down; high values mean tight binding; conditions: protein: recombinant; tags: His6-MBP; chain copies: 2; dsDNA, one strand shown
T1 sequence: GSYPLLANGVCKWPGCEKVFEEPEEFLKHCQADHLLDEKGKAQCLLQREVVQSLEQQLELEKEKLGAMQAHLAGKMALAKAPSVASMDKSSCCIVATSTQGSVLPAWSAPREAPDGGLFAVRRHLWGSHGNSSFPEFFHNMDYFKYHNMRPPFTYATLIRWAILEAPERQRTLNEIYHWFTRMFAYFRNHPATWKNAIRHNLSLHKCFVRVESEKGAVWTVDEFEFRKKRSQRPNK
Summary of the method: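 Protein and DNA were mixed at 0.4 µM and 0.1 µM and held for 30 min at room temperature in Tris pH 7.5 buffer with NaCl and MgCl2; the protein was a His6-MBP-tagged, N-terminally truncated mouse FoxP3 or FoxP1 fragment from E. coli, and the DNA a Klenow-filled double-stranded degenerate library. Amylose resin captured the complexes, which were washed three times. Binding is read as reads-per-million enrichment of pull-down versus input after Illumina sequencing, with replicates pooled.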

Sequence	binding signal
GATGATTGTTCTCCCAGCTGATGAATTTTTTCAATCGAGTAAACAAATTTTCCTAATCTTTCTGTTCAAGCGCCATCTAC	0.247 RPM ratio (pull-down/input)
GATGATTGTTCTCCCAGCTGATGAATTTTTGTTCTCGAGTAAACAAATTTTCCTAATCTTTCTGTTCAAGCGCCATCTAC	0.494 RPM ratio (pull-down/input)
GATGATTGTTCTCCCAGCTGATGAATTTTTTTATTCGAGTAAACAAATTTTCCTAATCTTTCTGTTCAAGCGCCATCTAC	0.313 RPM ratio (pull-down/input)
GATGATTGTTCTCCCAGCTGATGAATTTGCTTTGTCGAGTAAACAAATTTTCCTAATCTTTCTGTTCAAGCGCCATCTAC	6.34 RPM ratio (pull-down/input)
GATGATTGTTCTCCCAGCTGATGAATTAATGCATTCGAGTAAACAAATTTTCCTAATCTTTCTGTTCAAGCGCCATCTAC	6.89 RPM ratio (pull-down/input)
GATGATTGTTCTCCCAGCTGATGAATTGTTCTTGTCGAGTAAACAAATTTTCCTAATCTTTCTGTTCAAGCGCCATCTAC	0.412 RPM ratio (pull-down/input)
GATGATTGTTCTCCCAGCTGATGAATTTATTTGATCGAGTAAACAAATTTTCCTAATCTTTCTGTTCAAGCGCCATCTAC	2.62 RPM ratio (pull-down/input)
GATGATTGTTCTCCCAGCTGATGAATTAAAGCATTCGAGTAAACAAATTTTCCTAATCTTTCTGTTCAAGCGCCATCTAC	5.57 RPM ratio (pull-down/input)
GATGATTGTTCTCCCAGCTGATGAATTTTGGTCGTCGAGTAAACAAATTTTCCTAATCTTTCTGTTCAAGCGCCATCTAC	0.496 RPM ratio (pull-down/input)
GATGATTGTTCTCCCAGCTGATGAATTTCGCAATTCGAGTAAACAAATTTTCCTAATCTTTCTGTTCAAGCGCCATCTAC	4.55 RPM ratio (pull-down/input)
GATGATTGTTCTCCCAGCTGATGAATTTGTGTGCTCGAGTAAACAAATTTTCCTAATCTTTCTGTTCAAGCGCCATCTAC	5.67 RPM ratio (pull-down/input)
GATGATTGTTCTCCCAGCTGATGAATTATTTGTGTCGAGTAAACAAATTTTCCTAATCTTTCTGTTCAAGCGCCATCTAC	2.76 RPM ratio (pull-down/input)
GATGATTGTTCTCCCAGCTGATGAATTATACTTGTCGAGTAAACAAATTTTCCTAATCTTTCTGTTCAAGCGCCATCTAC	1.05 RPM ratio (pull-down/input)
GATGATTGTTCTCCCAGCTGATGAATTTGTTTCGTCGAGTAAACAAATTTTCCTAATCTTTCTGTTCAAGCGCCATCTAC	5.96 RPM ratio (pull-down/input)
GATGATTGTTCTCCCAGCTGATGAATTACTGCATTCGAGTAAACAAATTTTCCTAATCTTTCTGTTCAAGCGCCATCTAC	6.01 RPM ratio (pull-down/input)
GATGATTGTTCTCCCAGCTGATGAATTTTTCAACTCGAGTAAACAAATTTTCCTAATCTTTCTGTTCAAGCGCCATCTAC	0.287 RPM ratio (pull-down/input)
GATGATTGTTCTCCCAGCTGATGAATTTTTATTTTCGAGTAAACAAATTTTCCTAATCTTTCTGTTCAAGCGCCATCTAC	0.838 RPM ratio (pull-down/input)
GATGATTGTTCTCCCAGCTGATGAATTTATATTATCGAGTAAACAAATTTTCCTAATCTTTCTGTTCAAGCGCCATCTAC	1.6 RPM ratio (pull-down/input)
GATGATTGTTCTCCCAGCTGATGAATTGGTTTCCTCGAGTAAACAAATTTTCCTAATCTTTCTGTTCAAGCGCCATCTAC	1.54 RPM ratio (pull-down/input)
GATGATTGTTCTCCCAGCTGATGAATTTGTGATGTCGAGTAAACAAATTTTCCTAATCTTTCTGTTCAAGCGCCATCTAC	5.62 RPM ratio (pull-down/input)
GATGATTGTTCTCCCAGCTGATGAATTCTCCCACTCGAGTAAACAAATTTTCCTAATCTTTCTGTTCAAGCGCCATCTAC	0.246 RPM ratio (pull-down/input)

Sequence	binding signal
GATGATTGTTCTCCCAGCTGATGAATTGGGGCATTCGAGTAAACAAATTTTCCTAATCTTTCTGTTCAAGCGCCATCTAC	4.3 RPM ratio (pull-down/input)
GATGATTGTTCTCCCAGCTGATGAATTGATCGACTCGAGTAAACAAATTTTCCTAATCTTTCTGTTCAAGCGCCATCTAC	0.33 RPM ratio (pull-down/input)
GATGATTGTTCTCCCAGCTGATGAATTAGTACAGTCGAGTAAACAAATTTTCCTAATCTTTCTGTTCAAGCGCCATCTAC	0.484 RPM ratio (pull-down/input)
GATGATTGTTCTCCCAGCTGATGAATTCTGTGCATCGAGTAAACAAATTTTCCTAATCTTTCTGTTCAAGCGCCATCTAC	1.52 RPM ratio (pull-down/input)
GATGATTGTTCTCCCAGCTGATGAATTTGTTGCATCGAGTAAACAAATTTTCCTAATCTTTCTGTTCAAGCGCCATCTAC	7.07 RPM ratio (pull-down/input)
GATGATTGTTCTCCCAGCTGATGAATTATGCTGTTCGAGTAAACAAATTTTCCTAATCTTTCTGTTCAAGCGCCATCTAC	3.42 RPM ratio (pull-down/input)
GATGATTGTTCTCCCAGCTGATGAATTATTTGACTCGAGTAAACAAATTTTCCTAATCTTTCTGTTCAAGCGCCATCTAC	0.481 RPM ratio (pull-down/input)
GATGATTGTTCTCCCAGCTGATGAATTCGAGCATTCGAGTAAACAAATTTTCCTAATCTTTCTGTTCAAGCGCCATCTAC	4.97 RPM ratio (pull-down/input)
GATGATTGTTCTCCCAGCTGATGAATTATTGTTATCGAGTAAACAAATTTTCCTAATCTTTCTGTTCAAGCGCCATCTAC	3.55 RPM ratio (pull-down/input)
GATGATTGTTCTCCCAGCTGATGAATTCTCCGCATCGAGTAAACAAATTTTCCTAATCTTTCTGTTCAAGCGCCATCTAC	0.8 RPM ratio (pull-down/input)
GATGATTGTTCTCCCAGCTGATGAATTCTGCGGCTCGAGTAAACAAATTTTCCTAATCTTTCTGTTCAAGCGCCATCTAC	1.01 RPM ratio (pull-down/input)
GATGATTGTTCTCCCAGCTGATGAATTGTCTATTTCGAGTAAACAAATTTTCCTAATCTTTCTGTTCAAGCGCCATCTAC	1.18 RPM ratio (pull-down/input)
GATGATTGTTCTCCCAGCTGATGAATTTAGTAAATCGAGTAAACAAATTTTCCTAATCTTTCTGTTCAAGCGCCATCTAC	0.439 RPM ratio (pull-down/input)
GATGATTGTTCTCCCAGCTGATGAATTGTATGTATCGAGTAAACAAATTTTCCTAATCTTTCTGTTCAAGCGCCATCTAC	4.55 RPM ratio (pull-down/input)
GATGATTGTTCTCCCAGCTGATGAATTGCTTGTCTCGAGTAAACAAATTTTCCTAATCTTTCTGTTCAAGCGCCATCTAC	1.71 RPM ratio (pull-down/input)
GATGATTGTTCTCCCAGCTGATGAATTGCGGTCATCGAGTAAACAAATTTTCCTAATCTTTCTGTTCAAGCGCCATCTAC	1.01 RPM ratio (pull-down/input)
GATGATTGTTCTCCCAGCTGATGAATTGGGAACGTCGAGTAAACAAATTTTCCTAATCTTTCTGTTCAAGCGCCATCTAC	0.31 RPM ratio (pull-down/input)
GATGATTGTTCTCCCAGCTGATGAATTGCATTCGTCGAGTAAACAAATTTTCCTAATCTTTCTGTTCAAGCGCCATCTAC	3.88 RPM ratio (pull-down/input)
GATGATTGTTCTCCCAGCTGATGAATTAACTGTTTCGAGTAAACAAATTTTCCTAATCTTTCTGTTCAAGCGCCATCTAC	0.641 RPM ratio (pull-down/input)
GATGATTGTTCTCCCAGCTGATGAATTATGATTTTCGAGTAAACAAATTTTCCTAATCTTTCTGTTCAAGCGCCATCTAC	1.8 RPM ratio (pull-down/input)
